From PubChem BioAssay (Tox21)
Values without a mark were called inactive. Records with an inconclusive call do not appear. Where a call stands in place of a potency, no number is given. Active and inactive are the calls of the source. Unless noted, the call rests on the fitted dose curve; in most records, active means well fitted curve in the direction sought with a large enough effect in the repeat runs; inconclusive means weak or mixed curves; inactive means no such curve, though single readings can be large; an effect the other way counts as inactive or inconclusive.

Assays:
[1] = qHTS assay to identify small molecule antagonists of the sonic hedgehog signaling (Shh) pathway (AID 1259369; calls by dose curve; further: nearly all actives have a fitted effect of over 45% in size; further: potency means the concentration at half of the fitted maximal effect)
Outline: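 NIH/3T3-derived Gli1-Luc reporter cells plated 4 h, dosed with compound, then stimulated with conditioned medium for 24 h at 37 C. Firefly luciferase luminescence read after 30 min with detection reagent at room temperature.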

[2] = qHTS assay to identify small molecule agonists of the androgen receptor (AR) signaling pathway in the presence of an antagonist - cell viability counter screen (AID 1259379);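 further: MDA-kb2 human breast cancer cells carrying an MMTV luciferase reporter; series mostly up to about 92 µM; nearly all actives have a fitted effect of over 25% in size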
Outline: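 MDA-kb2 cells (MMTV-luciferase, AR/GR), 3,000/well, 5 h attachment, then 3.0 µM nilutamide (final) and compounds at 15 concentrations. Viability by CellTiter-Fluor fluorescence after 16 h at 37 °C, 0% CO2, in the reporter wells.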

[3] = qHTS assay to identify small molecule agonists of the estrogen receptor beta (ER-beta) signaling pathway - cell viability counter screen (AID 1259380); further: nearly all actives have a fitted effect of over 30% in size; further: potency means the concentration at half of the fitted maximal effect
Outline: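 ER-beta-UAS-bla HEK293T cells in medium with 2% charcoal-stripped FBS, pre-incubated 6 hr, then treated 16 hr at 37C. Cytotoxicity read in the same wells by CellTiter-Glo luminescence after 30 min at room temperature.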

[4] = qHTS assay to identify small molecule antagonists of the estrogen receptor beta (ER-beta) signaling pathway - cell viability counter screen (AID 1259382);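 further: HEK293T cells carrying ER-beta-UAS-bla reporter stimulated with estradiol; series mostly up to about 92 µM; nearly all actives have a fitted effect of over 55% in size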
Outline: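 ER-beta-UAS-bla HEK293T cells in 2% charcoal-stripped FBS medium, treated with compound plus 1 nM 17-beta-estradiol for 16 h at 37C. Viability read by CellTiter-Glo luminescence after 30 min at room temperature in the same wells.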

[5] = qHTS assay to identify small molecule agonists or antagonists of the thyroid stimulating hormone receptor (TSHR) signaling pathway - wild type cell line counter screen (AID 1259384; calls by dose curve)
Outline: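 Wild-type HEK293 cells were plated 18 h at 37 C/5% CO2, pin-dosed with compound plus Ro20-1724 medium, held 30 min at room temperature, then given cAMP-d2 and anti-cAMP-cryptate; fluorescence was read after 1 h. Fifteen concentrations, triplicate.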

[6] = target: Thyrotropin receptor (Homo sapiens) (UniProt P16473); test: qHTS assay to identify small molecule antagonists of the thyroid stimulating hormone receptor (TSHR) signaling pathway (AID 1259385; calls by dose curve; further: nearly all actives have a fitted effect of over 20% in size; further: potency means the concentration at half of the fitted maximal effect)
Outline: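 TSHR-HEK293 cells were plated and held 18 h at 37C/5% CO2, then given compound plus Ro20-1724 and stimulated with TSH at 1.5 ng/mL final. After 30 min at room temperature, cAMP was detected with cAMP-d2/anti-cAMP-cryptate (1 h) by fluorescence.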

[7] = qHTS assay to identify small molecule agonists of the estrogen receptor alpha (ER-alpha) signaling pathway in the presence of an antagonist - cell viability counter screen (AID 1259386);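 further: series mostly up to about 92 µM; cells exposed to compounds for 22 h at 37 °C before the viability read; nearly all actives have a fitted effect of over 30% in size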
Outline: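 Cell viability in VM7Luc4E2 cells (endogenous full-length ER-alpha) measured by CellTiter-Fluor fluorescence in the same wells as the luciferase screen. Cells pre-cultured 5 days in charcoal-stripped serum, then treated 22 h with compounds at 15 concentrations plus 10.0nM ICI-182,780.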

[8] = target: Progesterone receptor (Homo sapiens) (UniProt P06401); test: qHTS assay to identify small molecule agonists of the progesterone receptor (PR) signaling pathway (AID 1346784; calls by dose curve; further: nearly all actives have a fitted effect of over 30% in size)
Outline: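 The screen uses PR-UAS-bla HEK 293T cells in charcoal-stripped serum (2%). Compounds are applied for 16 hr at 37C after a 6 hr pre-incubation, and reporter activity is detected with a FRET beta-lactamase substrate after 2 hr at room temperature.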

[9] = target: Progesterone receptor (Homo sapiens) (UniProt P06401); test: qHTS assay to identify small molecule antagonists of the progesterone receptor (PR) signaling pathway (AID 1346795; active means well fitted inhibition curve with a large enough effect in the signal ratio in the repeat runs, not every such curve was filed as active; the % refers to the signal ratio)
Outline: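 After 6 hr plating at 37C in 2% stripped-serum medium, PR-UAS-bla HEK293T cells got compounds, then 1 nM R5020. Sixteen hours later, LiveBLAzer substrate was applied for 2 hr at room temperature and fluorescence was recorded.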

[10] = qHTS assay to identify small molecule agonists of the progesterone receptor (PR) signaling pathway - cell viability counter screen (AID 1346799; calls by dose curve; further: nearly all actives have a fitted effect of over 45% in size)
Outline: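 Viability was scored by ATP luminescence (CellTiter-Glo, 30 min, room temperature) in the same wells used for the reporter readout, after 16 hr compound exposure of PR-UAS-bla HEK293T cells.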

[11] = qHTS assay to identify small molecule antagonists of the TGF-beta/Smad signaling pathway - cell viability counter screen (AID 1346824); further: nearly all actives have a fitted effect of over 50% in size
Outline: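 SBE-bla HEK 293T cells were plated overnight at 37 C, then given compounds in DMSO plus TGF-beta1 (added as 0.25 ng/mL solution) for 5 hr. After the bla read, CellTiter-Glo was added to the same wells and luminescence read after 30 min at room temperature.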

[12] = qHTS assay to identify small molecule agonists of the TGF-beta/Smad signaling pathway - cell viability counter screen (AID 1346829); further: top concentration of the series differs between compounds; nearly all actives have a fitted effect of over 45% in size
Outline: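 Luminescence from CellTiter-Glo, read after a 30 min room-temperature incubation, gives cell viability of SBE-bla HEK 293T cells treated 5 hr with compounds at 37 C.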

[13] = qHTS assay to identify small molecule agonists of the TGF-beta/Smad signaling pathway (AID 1346859; active means well fitted activation curve with a large enough effect in the signal ratio in the repeat runs, not every such curve was filed as active; the % refers to the signal ratio; further: series mostly up to about 77 µM)
Outline: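 Dual-wavelength fluorescence (460/530 nm emission) quantified beta-lactamase expression under the Smad binding element in HEK 293T cells following 5 hr compound treatment at 37 C.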

[14] = target: Thyrotropin-releasing hormone receptor (Homo sapiens) (UniProt P34981); test: qHTS assay to identify small molecule antagonists of the thyrotropin-releasing hormone receptor (TRHR) signaling pathway (AID 1346877; active means well fitted inhibition curve with a large enough effect in the repeat runs, not every such curve was filed as active; further: series mostly up to about 51 µM)
Outline: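 TRHR-expressing HEK293 cells loaded with calcium dye for 2 h at 37 C; compounds pre-incubated 5 min at room temperature before TRH challenge at 1 nM final. Intracellular calcium fluorescence read kinetically for 3 min; 15 concentrations in triplicate.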

[15] = target: Thyrotropin-releasing hormone receptor (Homo sapiens) (UniProt P34981); test: qHTS assay to identify small molecule agonists of the thyrotropin-releasing hormone receptor (TRHR) signaling pathway (AID 1346891; calls by dose curve; further: series mostly up to about 58 µM)
Outline: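 Kinetic fluorescence (3 min, 1 s intervals) reported intracellular calcium after compound transfer onto TRHR-Hek293 cells pre-loaded with dye for 2 h at 37 °C.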

[16] = qHTS assay to identify small molecule antagonists of the progesterone receptor (PR) signaling pathway - cell viability counter screen (AID 1346798); further: series mostly up to about 92 µM; nearly all actives have a fitted effect of over 50% in size
Outline: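 Viability was determined by ATP-based luminescence (CellTiter-Glo) in PR-UAS-bla HEK293T cells cultured in 2% charcoal-stripped serum and incubated 16 hr with compounds under R5020 stimulation.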

[17] = target: Estrogen receptor (Homo sapiens) (UniProt P03372); test: qHTS assay to identify small molecule agonists of the estrogen receptor alpha (ER-alpha) signaling pathway in the presence of an antagonist (AID 1259383; calls by dose curve; further: top concentration of the series differs between compounds; nearly all actives have a fitted effect of over 15% in size)
Outline: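 VM7Luc4E2 cells express endogenous full-length ER-alpha with an ERE-luciferase reporter and were hormone-deprived for 5 days. Compounds at 15 concentrations were added with 10.0nM ICI-182,780 for 22hr at 37C. Luminescence was read with ONE-Glo.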

[18] = target: Androgen receptor (Homo sapiens) (UniProt P10275); test: qHTS assay to identify small molecule agonists of the androgen receptor (AR) signaling pathway in the presence of an antagonist (AID 1259381; calls by dose curve; further: nearly all actives have a fitted effect of over 15% in size)
Outline: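 MDA-kb2 cells carrying MMTV-luciferase (AR/GR responsive), 3,000 cells/well, co-treated with 3.0 uM nilutamide final. Compounds at 15 concentrations, 16 hr at 37C without CO2. Luciferase luminescence read after 30 min with ONE-Glo.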

Chain of Estrogen receptor (Homo sapiens) (P03372 whole entry, looked up): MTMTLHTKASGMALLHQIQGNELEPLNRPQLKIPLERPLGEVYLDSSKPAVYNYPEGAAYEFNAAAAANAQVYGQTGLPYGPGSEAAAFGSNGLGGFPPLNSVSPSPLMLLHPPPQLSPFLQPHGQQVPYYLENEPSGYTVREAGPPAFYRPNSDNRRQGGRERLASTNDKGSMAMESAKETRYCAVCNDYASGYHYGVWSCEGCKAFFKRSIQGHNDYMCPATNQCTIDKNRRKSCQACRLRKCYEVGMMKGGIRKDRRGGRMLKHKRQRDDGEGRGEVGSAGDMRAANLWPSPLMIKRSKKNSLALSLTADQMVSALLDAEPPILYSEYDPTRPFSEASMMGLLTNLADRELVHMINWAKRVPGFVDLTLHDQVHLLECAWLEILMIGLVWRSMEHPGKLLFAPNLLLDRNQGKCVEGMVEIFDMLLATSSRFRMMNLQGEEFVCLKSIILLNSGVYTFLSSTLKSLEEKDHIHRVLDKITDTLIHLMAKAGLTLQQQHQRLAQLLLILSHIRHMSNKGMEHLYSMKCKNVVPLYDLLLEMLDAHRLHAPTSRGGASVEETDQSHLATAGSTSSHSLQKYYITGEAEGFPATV
Chain of Progesterone receptor (Homo sapiens) (P06401 whole entry, looked up): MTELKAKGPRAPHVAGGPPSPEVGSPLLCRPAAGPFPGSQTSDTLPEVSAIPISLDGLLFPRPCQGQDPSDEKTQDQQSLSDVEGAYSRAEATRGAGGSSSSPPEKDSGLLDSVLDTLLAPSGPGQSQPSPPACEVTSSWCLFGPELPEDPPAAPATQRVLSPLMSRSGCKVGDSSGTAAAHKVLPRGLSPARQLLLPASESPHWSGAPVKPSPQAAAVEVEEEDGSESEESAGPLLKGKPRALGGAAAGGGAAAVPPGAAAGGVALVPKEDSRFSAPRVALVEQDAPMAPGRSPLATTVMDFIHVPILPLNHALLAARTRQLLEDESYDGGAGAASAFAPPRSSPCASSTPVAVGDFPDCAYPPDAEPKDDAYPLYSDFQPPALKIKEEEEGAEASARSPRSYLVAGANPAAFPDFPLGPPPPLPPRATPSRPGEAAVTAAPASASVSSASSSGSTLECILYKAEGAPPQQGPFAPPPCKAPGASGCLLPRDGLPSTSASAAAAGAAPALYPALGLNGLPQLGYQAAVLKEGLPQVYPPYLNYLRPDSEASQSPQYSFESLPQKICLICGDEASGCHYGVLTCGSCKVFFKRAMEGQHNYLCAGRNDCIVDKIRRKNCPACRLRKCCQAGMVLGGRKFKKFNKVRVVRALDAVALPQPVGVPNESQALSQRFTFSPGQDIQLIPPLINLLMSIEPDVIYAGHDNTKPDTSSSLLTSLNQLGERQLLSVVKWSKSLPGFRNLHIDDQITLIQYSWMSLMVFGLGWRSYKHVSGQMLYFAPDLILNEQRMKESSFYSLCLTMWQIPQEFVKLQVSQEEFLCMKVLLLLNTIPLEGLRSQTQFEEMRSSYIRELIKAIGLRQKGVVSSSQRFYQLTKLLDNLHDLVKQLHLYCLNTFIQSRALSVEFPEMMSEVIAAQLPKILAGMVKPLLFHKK
Chain of Thyrotropin-releasing hormone receptor (Homo sapiens) (P34981 whole entry, looked up): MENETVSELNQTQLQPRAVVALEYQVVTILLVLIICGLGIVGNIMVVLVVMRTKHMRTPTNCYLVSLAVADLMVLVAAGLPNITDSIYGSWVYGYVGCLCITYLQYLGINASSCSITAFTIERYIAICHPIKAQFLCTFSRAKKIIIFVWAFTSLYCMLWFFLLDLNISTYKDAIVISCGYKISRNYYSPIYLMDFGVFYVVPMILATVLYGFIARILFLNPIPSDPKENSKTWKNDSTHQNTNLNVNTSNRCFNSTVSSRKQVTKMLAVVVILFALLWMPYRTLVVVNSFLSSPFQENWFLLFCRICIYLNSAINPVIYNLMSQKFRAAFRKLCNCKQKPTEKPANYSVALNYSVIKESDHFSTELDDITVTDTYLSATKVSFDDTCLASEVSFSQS
Chain of Thyrotropin receptor (Homo sapiens) (P16473 whole entry, looked up): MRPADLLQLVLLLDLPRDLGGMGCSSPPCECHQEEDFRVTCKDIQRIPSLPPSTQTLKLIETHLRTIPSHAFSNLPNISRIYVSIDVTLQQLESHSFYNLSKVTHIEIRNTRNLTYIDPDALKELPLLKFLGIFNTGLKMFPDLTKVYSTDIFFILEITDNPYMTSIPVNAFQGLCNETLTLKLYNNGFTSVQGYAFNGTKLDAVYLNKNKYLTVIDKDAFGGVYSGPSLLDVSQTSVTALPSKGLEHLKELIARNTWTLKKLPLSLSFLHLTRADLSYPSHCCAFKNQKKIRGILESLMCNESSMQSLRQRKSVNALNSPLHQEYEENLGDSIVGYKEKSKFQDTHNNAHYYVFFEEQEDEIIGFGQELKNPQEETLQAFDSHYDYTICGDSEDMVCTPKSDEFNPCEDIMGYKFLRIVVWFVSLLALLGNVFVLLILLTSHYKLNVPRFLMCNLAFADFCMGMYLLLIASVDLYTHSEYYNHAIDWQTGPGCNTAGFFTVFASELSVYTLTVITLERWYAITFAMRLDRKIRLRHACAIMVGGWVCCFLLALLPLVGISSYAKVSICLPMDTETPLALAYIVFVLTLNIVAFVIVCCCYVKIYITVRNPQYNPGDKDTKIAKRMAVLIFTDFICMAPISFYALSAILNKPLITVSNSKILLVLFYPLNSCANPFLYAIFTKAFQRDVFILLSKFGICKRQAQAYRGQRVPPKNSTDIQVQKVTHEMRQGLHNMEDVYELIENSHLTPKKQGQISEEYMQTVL
Chain of Androgen receptor (Homo sapiens) (P10275 whole entry, looked up): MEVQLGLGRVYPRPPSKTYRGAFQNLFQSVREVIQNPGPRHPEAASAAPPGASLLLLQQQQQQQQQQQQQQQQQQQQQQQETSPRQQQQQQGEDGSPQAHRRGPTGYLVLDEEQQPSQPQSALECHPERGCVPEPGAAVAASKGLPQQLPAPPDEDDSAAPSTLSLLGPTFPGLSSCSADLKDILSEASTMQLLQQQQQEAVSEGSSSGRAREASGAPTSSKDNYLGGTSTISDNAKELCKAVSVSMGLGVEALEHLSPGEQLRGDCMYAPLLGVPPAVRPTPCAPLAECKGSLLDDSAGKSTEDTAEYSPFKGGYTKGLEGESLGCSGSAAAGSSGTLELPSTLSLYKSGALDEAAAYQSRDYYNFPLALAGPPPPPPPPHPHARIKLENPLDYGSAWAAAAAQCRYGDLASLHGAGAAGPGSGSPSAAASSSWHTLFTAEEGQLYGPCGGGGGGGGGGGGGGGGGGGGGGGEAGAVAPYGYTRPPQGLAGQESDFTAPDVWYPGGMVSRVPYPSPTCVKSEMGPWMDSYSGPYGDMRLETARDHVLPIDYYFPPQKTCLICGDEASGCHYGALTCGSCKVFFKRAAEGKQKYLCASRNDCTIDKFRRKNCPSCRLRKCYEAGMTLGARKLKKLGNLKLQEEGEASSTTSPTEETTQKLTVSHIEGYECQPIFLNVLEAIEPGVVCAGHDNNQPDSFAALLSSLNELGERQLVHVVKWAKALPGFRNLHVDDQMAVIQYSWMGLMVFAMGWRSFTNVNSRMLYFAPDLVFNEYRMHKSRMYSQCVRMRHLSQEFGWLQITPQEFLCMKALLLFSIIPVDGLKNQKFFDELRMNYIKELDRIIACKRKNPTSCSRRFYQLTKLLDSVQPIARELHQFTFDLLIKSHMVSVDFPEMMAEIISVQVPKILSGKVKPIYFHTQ

| Compound | Potency [1] | Potency [2] | Potency [3] | outcome [4] | outcome [5] | Potency [6] | Potency [7] | Potency [8] | Potency [9] | Potency [10] | outcome [11] | outcome [12] | outcome [13] | outcome [14] | Potency [15] | Potency [16] | Potency [17] | Potency [18] |
| --- | --- | --- | --- | --- | --- | --- | --- | --- | --- | --- | --- | --- | --- | --- | --- | --- | --- | --- |
| C/C(=N\O)[C@@H](C)NCC(C)(C)CN[C@H](C)/C(C)=N/O | inactive | inactive | inactive | inactive | inactive | inactive | inactive | inactive | inactive | inactive | inactive | inactive | inactive | inactive | inactive | – | – | – |
| Cc1ccccc1C(=O)Nc1ccc(C(=O)N2CCCC(O)c3cc(Cl)ccc32)c(C)c1 (stereo not given) | inactive | inactive | 23.7 µM (active) | inactive | – | – | inactive | inactive | – | – | inactive | inactive | inactive | inactive | inactive | inactive | – | – |
| CCN(O)CC | 11.9 µM (active) | inactive | inactive | inactive | – | – | inactive | – | inactive | inactive | inactive | inactive | inactive | – | – | inactive | – | – |
| CC(C)C[C@H](NC(=O)OCC1c2ccccc2-c2ccccc21)C(=O)O | inactive | inactive | 61.1 µM (active) | – | inactive | inactive | – | – | – | – | inactive | inactive | – | – | – | inactive | – | – |
| CC(C)=CCCC(C)CCOC=O (stereo not given) | 34.4 µM (active) | inactive | inactive | inactive | inactive | inactive | inactive | inactive | inactive | inactive | inactive | inactive | inactive | inactive | inactive | inactive | – | – |
| Clc1cccc(-c2cc(Cl)cc(Cl)c2)c1 | inactive | inactive | – | inactive | inactive | 52.5 µM (active) | inactive | inactive | – | – | inactive | inactive | inactive | inactive | inactive | inactive | inactive | – |
| C1CSCCS1 | inactive | inactive | inactive | inactive | inactive | inactive | inactive | – | – | inactive | inactive | inactive | inactive | – | – | inactive | – | – |
| CC1=C2[C@H](/C=C(\C)C(=O)O)CC[C@@H](C)[C@H]2CC1 | 56.5 µM (active) | inactive | – | – | inactive | inactive | inactive | inactive | – | inactive | inactive | inactive | – | inactive | inactive | inactive | inactive | inactive |
| CCCCC(=O)O[C@]1(C(=O)CO)[C@H](C)C[C@H]2[C@@H]3CCC4=CC(=O)C=C[C@]4(C)[C@@]3(F)[C@@H](O)C[C@@]21C | inactive | inactive | inactive | inactive | inactive | inactive | – | – | – | – | inactive | inactive | inactive | – | – | inactive | inactive | – |
| Cc1cc2c(s1)Nc1ccccc1N=C2N1CCN(C)CC1 | inactive | inactive | inactive | inactive | – | – | – | inactive | – | – | inactive | inactive | inactive | inactive | inactive | inactive | inactive | – |
